Experimental findings from PubChem BioAssay (NCATS) are described below.

Test [1] concerns the target Aldehyde dehydrogenase, mitochondrial (Homo sapiens) (UniProt P05091). Description: qHTS for Inhibitors of the Aldehyde Dehydrogenase Family (ALDH2) Primary screen (AID 2061308). Note: nearly all actives have a fitted effect of over 55% in size. The conditions noted are these: ALDH2 enzyme inhibition qHTS, 1536-well; series mostly up to 56 µM.
The target in test [2] is Retinaldehyde dehydrogenase 3 (Homo sapiens) (UniProt P47895). The experiment in a line: qHTS for Inhibitors of the Aldehyde Dehydrogenase Family (ALDH1A3) Primary screen (AID 2061315). The conditions noted are these: ALDH inhibition qHTS; series mostly up to 56 µM. On the technique in general: In qHTS, concentration-response curves come from the screen itself.

Results filed as inconclusive are left out. A call without a number means that no potency is given here. Calls of active or inactive are those of the source. Calls come from the whole dose curve; as a rule, active = well fitted curve in the direction sought with a large enough effect; inconclusive = small, poorly fitted or top-dose-only effect, or another doubt; inactive = no such curve, though single readings can be large; an effect the other way counts as inactive or inconclusive.

In the case of `COc1ccc(C2c3c(nc(CCCc4ccccc4)[nH]c3=O)Oc3ccc4ccccc4c32)cc1OC` (centres undefined), the Potency entry in test [1] and in test [2] was “inactive” each time.

Consider `CC(=O)Nc1sc2c(c1-c1cncnc1)CCNC2`, for which the Potency entry in test [1] and in test [2] was “inactive” each time.

Consider `N#Cc1nc(Nc2cccc(C(F)(F)F)c2)nc(NC2CCCC2)n1`, for which the Potency entry in test [1] and in test [2] was “inactive” in each case.

Turning to `COc1cc(-c2no[n+]([O-])c2C#N)cc(OC)c1OC`, the Potency result in test [1] and in test [2] was “inactive” each time.

As to `Cc1cc(C)nc(NC(=S)N2CCN(c3cccc([N+](=O)[O-])c3)CC2)c1`, the Potency entry in test [1] and in test [2] was “inactive” throughout.

Consider `Cc1sc(NC(=O)Cc2ccc3c(c2)OCO3)nc1-c1ccc2c(c1)CCN2C(=O)c1ccccc1C(F)(F)F`, for which the Potency entry in test [1] and in test [2] was “inactive” throughout.

Take `Cc1ccc(-c2c(C(=O)CF)n(CCCO)c3ncnc(N)c23)cc1`: the Potency result in test [1] and in test [2] was “inactive” in each case.

For the compound `O=S(=O)(c1ccccc1)N1CCN(S(=O)(=O)c2ccc3c(c2)OCCO3)CC1`, the Potency result in test [1] and in test [2] was “inactive” in each case.

As for `C[C@H]1CC[C@@]2(OC1)O[C@H]1CC3[C@@H]4CC[C@@H]5C[C@@H](O[C@@H]6O[C@H](CO)[C@@H](O[C@@H]7O[C@@H](C)[C@H](O)[C@@H](O)[C@H]7O)[C@H](O)[C@H]6O[C@@H]6O[C@H](CO)[C@@H](O)[C@H](O)[C@H]6O)CC[C@]5(C)C4CC[C@]3(C)[C@H]1[C@@H]2C` (some centres undefined), the Potency result in test [1] and in test [2] was “inactive” each time.

As to `CCCn1c(C)nc2c(NCCN(CC)CC)nc(C)nc21`, the Potency result in test [1] and in test [2] was “inactive” each time.

For `O=C(Nc1cccc(C(F)(F)F)c1)Nc1nnc(-c2ccncc2)s1`, the Potency result in test [1] and in test [2] was “inactive” throughout.

Consider `N=c1c2c(ccn1CCc1ccccc1)Oc1ccc3ccccc3c1C2c1ccccc1` (centres undefined), for which the Potency result in test [1] and in test [2] was “inactive” in each case.
